Assay: blood-stage malaria parasite viability loss – strain 3D7, DAPI fluorescence, 100 nL, primary screen (AID 1184);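 note: parasites grown inside human red blood cells in medium with human serum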
Settings: P. falciparum 3D7 growth, 3 d, higher = more signal
`O=C1O[C@H](c2ccccc2)[C@H](c2ccccc2)N2[C@H]1[C@@H](C(=O)Nc1nc3ccccc3s1)[C@]1(C(=O)Nc3ccc(C#CC4(O)CCCCCC4)cc31)[C@H]2c1ccc(O)cc1` showed a z-score of -0.416. Work on `CCCC=C(CCC)[C@@H](NS(=O)(=O)c1cccc(C(F)(F)F)c1)c1ccc(C(=O)OC)cc1` yielded a z-score of 0.551. In the case of `C=CC[C@@]1(C(=O)NCC(O)CO)N=C(c2ccc(OCCCO)cc2)O[C@@H]1c1ccccc1CN=[N+]=[N-]` (stereo partly specified), the z-score is reported as -2.34. With `Cc1ccccc1C(O)C1C=CC2C(=O)N(c3ccccc3)C(=O)C2N1Nc1ccc(C#N)cc1` (stereo unspecified) the z-score was -0.494. Work on `O=C1O[C@H](c2ccccc2)[C@H](c2ccccc2)N2[C@H]1[C@@H](C(=O)Nc1nc3ccccc3s1)[C@]1(C(=O)Nc3ccc(C#CC4=CCCCC4)cc31)[C@H]2c1ccccc1OCCO` yielded a z-score of -2.09. For `CCCNC(=O)[C@@H]1c2ccccc2C(=O)N(Cc2cc(F)cc(C(F)(F)F)c2)[C@H]1c1ccc(CO)cc1`, the z-score was -0.43. Molecule `COc1ccc(NN2C(C(O)c3cc(OC)c(OC)c(OC)c3)C=CC3C(=O)N(C4CCCCC4)C(=O)C32)cc1` (stereo unspecified) has a z-score of -1.11. With `CCOC(=O)C[C@H]1[C@H](OC(=O)c2cc3ccccc3oc2=O)[C@@H](NC(=O)c2ccc3ccccc3c2)c2cc(OCCCO)ccc2N1C(=O)c1ccc2ccccc2n1` the z-score was -1.6. Work on `O=C(NCc1ccccc1)c1ccc(Br)cc1[N+](=O)[O-]` yielded a z-score of 2.11. Work on `COc1ccc([Si](C)(C)[C@@H]2[C@@H](CCO)O[C@]3(C(=O)N(Cc4ccc(NC(=O)[C@H](C)O)cc4)c4ccccc43)[C@H]2C)cc1` yielded a z-score of -2.79. Work on `COC(=O)C(CC#Cc1ccc2c(c1)[C@]1(C(=O)N2)[C@H](C(=O)N2CCCCCCC2)[C@H]2C(=O)O[C@H](c3ccccc3)[C@H](c3ccccc3)N2[C@@H]1c1ccc(O)cc1)C(=O)OC` yielded a z-score of -1.39. Work on `CCOC(=O)C[C@H]1[C@H](OC(=O)Cc2ccc3c(c2)OCO3)[C@@H](NC(=O)c2ccc3ccccc3c2)c2cc(OCCCO)ccc2N1C(=O)Cc1ccc(OC)cc1` yielded a z-score of -0.415. With `COC(=O)[C@@]1(Cc2ccccc2N=[N+]=[N-])N=C(c2ccc(OCCCO)cc2)O[C@H]1c1ccccc1CN=[N+]=[N-]` the z-score was -2.29. With `O=C1OCC=C[C@H]2OC34C=CCN(Cc5ccccc5)C(=O)[C@H]3N(CCCCCO)C(=O)[C@@H]4[C@@H]12` (stereo partly specified) the z-score was -1.99. Work on `Cc1ccc(S(=O)(=O)N2[C@@H](c3ccccc3)C(C(=O)O)=CC[C@H]2c2ccccc2)cc1` yielded a z-score of -1.02. In the case of `C=CC[C@@]1(C(=O)N2CCOCC2)N=C(c2ccc(OCCCO)cc2)O[C@@H]1c1ccccc1`, the z-score is reported as -1.74. Molecule `[N-]=[N+]=NCc1ccccc1C[C@]1(C(N)=O)N=C(c2ccc(OCCCO)cc2)O[C@H]1c1ccccc1CN=[N+]=[N-]` has a z-score of -2.29. `COCCCNC(=O)[C@@H]1c2ccccc2C(=O)N(CC23CC4CC(CC(C4)C2)C3)[C@H]1c1ccc(CO)cc1` gave a z-score of -1.95. In the case of `Cc1ccc(N2C(=O)c3ccccc3[C@@H](C(=O)NCc3ccccc3)[C@@H]2c2ccc(CO)cc2)nc1`, the z-score is reported as -0.432. In the case of `O=C(CS)NCCCCCNC(=O)[C@H]1C[C@H]2C(=O)N3CCC[C@H]3C(=O)N2[C@H]1c1ccc(O)cc1`, the z-score is reported as -0.0463. Molecule `CC(C)[Si]1(C(C)C)OCc2cc(C3CC3)nc(-c3ccccc3)c21` has a z-score of -1.16. `COCC(=C=CC[C@H](O)c1ccc(OCCO)cc1)C[C@H](O)c1ccccn1` gave a z-score of -1.14. For `C=CCNC(=O)[C@H]1[C@@H]2C(=O)O[C@@H](c3ccccc3)[C@@H](c3ccccc3)N2[C@@H](c2ccccc2OCCO)[C@]12C(=O)N(C(=O)OCCOC)c1ccc(C#CCC(C(=O)OC)C(=O)OC)cc12`, the z-score was -2.36. With `COC(=O)[C@H]1[C@@H]2COc3ccccc3[C@H]2N[C@H]1C(=O)OC` the z-score was 0.535. Work on `C=CC[C@]1(C(=O)N2CCCCC2)N=C(c2ccc(OCCCO)cc2)O[C@H]1c1ccccc1N=[N+]=[N-]` yielded a z-score of -2.21. For `C=CCNC(=O)[C@@H]1[C@H]2C(=O)O[C@H](c3ccccc3)[C@H](c3ccccc3)N2[C@H](c2ccc(OCCO)cc2)[C@@]12C(=O)N(C(=O)OCCOC)c1ccc(C#CC3(O)CCCCCC3)cc12`, the z-score was -2.33. Molecule `N#Cc1ccc(NN2C(C(O)c3ccc(I)cc3)C=CC3C(=O)N(c4ccccc4)C(=O)C32)cc1` (stereo unspecified) has a z-score of 0.175. Work on `[N-]=[N+]=NCc1ccccc1[C@H]1OC(c2ccc(OCCCO)cc2)=N[C@@]1(Cc1ccccc1N=[N+]=[N-])C(=O)NCc1ccccc1` yielded a z-score of -2.49. Work on `NC(=O)[C@H]1[C@@H]2C(=O)O[C@@H](c3ccccc3)[C@@H](c3ccccc3)N2[C@@H](c2ccc(O)cc2)[C@]12C(=O)Nc1ccc(C#CCCO)cc12` yielded a z-score of -0.629. For `CO[C@H]1O[C@H](CO)[C@@H](OC(=O)CCc2ccccc2)[C@@H]2OC(=O)[C@H](Cc3cccc(Br)c3)C/C=C/C[C@@H](Cc3cccc(Br)c3)C(=O)O[C@@H]12`, the z-score was -1.84. Molecule `CCC1=C2CN(Cc3ccccc3Br)[C@@H]([C@@H](O)Cc3ccccc3)C2C=CCC1` (stereo partly specified) has a z-score of -1.92. With `CC[C@@H]1C=C(C(=O)O)[C@H](c2ccccc2)N1S(=O)(=O)c1ccc([N+](=O)[O-])cc1` the z-score was -1.01. In the case of `[N-]=[N+]=NCc1ccccc1C[C@]1(C(=O)N2CCCCC2)N=C(c2ccc(OCCCO)cc2)O[C@H]1c1ccccc1CN=[N+]=[N-]`, the z-score is reported as -2.32. `C=CC[C@]1(C(=O)OC)N=C(c2ccc(OCCCO)cc2)O[C@H]1c1ccccc1CN=[N+]=[N-]` showed a z-score of -2.35. In the case of `C=C[C@H](OC)[C@@H](OC(=O)Nc1ccc(SC)cc1)c1ccc(O)c(F)c1`, the z-score is reported as 0.188. For `O=C1C2C=CC(C(O)C(c3ccccc3)c3ccccc3)N(Nc3ccc([N+](=O)[O-])cc3)C2C(=O)N1c1ccccc1` (stereo unspecified), the z-score was 0.535.

— PubChem BioAssay
